This note sets out measurements from PubChem BioAssay.

The test system of experiment [1] is PRMT1 (protein arginine N-methyltransferase 1). Nature of the experiment: PRMT1 binders on small-molecule microarrays, primary screen, biochemical, small-molecule microarray, 635 nm fluorescence (AID 1088).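 Also: binding of Prmt1 protein to compounds spotted on small-molecule microarray slides.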 To be noted: small-molecule microarray binding, higher = more signal.
The nature of experiment [2]: yeast growth modulation, basal conditions, primary screen, YJM789 clinical isolate, OD600, 24 h (AID 1089).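 Also: growth of clinical yeast isolate S. cerevisiae YJM 789 seeded 1000 cells per well; test concentration not given here.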 As to conditions: S. cerevisiae YJM789 growth, higher = more signal, called active from +8 up or from −8 down.
A short description of experiment [3]: fission yeast growth modulation, primary screen, strain 972, OD600, 24 h, no modulator (AID 1090).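 Also: basal condition with compound alone and no growth modifier present; test concentration not given here.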 As to conditions: S. pombe 972 growth, higher = more signal, called active from +8 up or from −8 down.
Experiment [4] can be described thus: S. cerevisiae growth modulation with rapamycin, primary screen, strain BY4716, OD600, 96 h (AID 1091). Also: test concentration not given here. To be noted: higher = more signal, called active from +8 up or from −8 down.
For experiment [5], the target named is Torsin-1A-interacting protein 2 (Homo sapiens) (UniProt Q8NFQ8). The experiment can be described thus: LULL1 binders on small-molecule microarray, primary screen, cell lysate, human LULL1 lysate, 635/667 nm fluorescence (AID 1092).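 Also: probe is lysate of COS7 cells overexpressing human LULL1; score merges per-feature 667 nm fluorescence with signal-to-noise.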 To be noted: hLULL1 lysate binding, 635 nm fluorescence, higher = more signal.
Sequence of Torsin-1A-interacting protein 2 (Homo sapiens) (Q8NFQ8 whole entry, looked up): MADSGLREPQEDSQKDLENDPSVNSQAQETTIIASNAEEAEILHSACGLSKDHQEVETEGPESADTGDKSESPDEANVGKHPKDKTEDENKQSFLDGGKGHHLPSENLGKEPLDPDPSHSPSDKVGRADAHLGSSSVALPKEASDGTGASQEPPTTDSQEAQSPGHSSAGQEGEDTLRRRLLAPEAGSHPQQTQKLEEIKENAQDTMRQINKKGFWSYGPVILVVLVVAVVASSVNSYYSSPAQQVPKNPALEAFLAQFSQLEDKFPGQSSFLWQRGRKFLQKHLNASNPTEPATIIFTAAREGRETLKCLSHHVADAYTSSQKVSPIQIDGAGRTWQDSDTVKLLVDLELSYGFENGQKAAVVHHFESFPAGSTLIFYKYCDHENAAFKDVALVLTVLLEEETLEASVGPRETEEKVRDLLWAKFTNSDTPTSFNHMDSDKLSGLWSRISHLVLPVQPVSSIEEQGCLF
Experiment [6] is described as follows: E. coli growth modulation, two-sided OD650, primary screen, E. coli filamentation project, strain DRC41, 24 h (AID 1093).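 Also: MC1000 strain lacking acrAB efflux and sulA so SOS filamentation is blocked; test concentration not given here.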 As to conditions: OD650, 24 h, higher = more signal, called active from +8 up or from −8 down.
Experiment [7] in a line: small-molecule microarray binders of probe aLefty2, primary screen, biochemical, biotinylated probe, 635/667 nm fluorescence (AID 1094).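 Also: score merges spot fluorescence near 667 nm with spot signal-to-noise ratio.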 To be noted: higher = more signal.
Experiment [8] deals with Noggin (protein binding on small-molecule microarray). The experiment can be described thus: Noggin binders on small-molecule microarray, primary screen, biochemical, 635/667 nm fluorescence (AID 1095).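 Also: score merges 667 nm feature fluorescence with signal to noise over triplicate slides.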 To be noted: 635 nm fluorescence, higher = more signal.
Experiment [9] addresses Neurogenic locus notch homolog protein 3 (Homo sapiens) (UniProt Q9UM47). Nature of the experiment: NOTCH3 binders on small-molecule microarray, primary screen, biochemical, 635/667 nm fluorescence (AID 1096). As to conditions: NOTCH3 binding, 635 nm fluorescence, higher = more signal.
Experiment [10] can be described thus: small-molecule microarray binders of probe aEGFR, primary screen, biochemical, biotinylated probe, 635/667 nm fluorescence (AID 1097).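 Also: probe is a biotinylated anti-EGFR antibody binding compounds printed on slides; score combines fluorescence near 667 nm and signal to noise of each spot.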 To be noted: higher = more signal.
For experiment [11], the system named is Plasmodium falciparum Sir2 (PF13_0152, Sir2A). The experiment can be described thus: pfSir2 binders on small-molecule microarrays, primary screen, biochemical, small-molecule microarray, 635 nm fluorescence (AID 1098).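 Also: score merges spot fluorescence intensity with its signal-to-noise ratio.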 As to conditions: small-molecule microarray binding, fluorescence 635 nm; higher = more signal.
Experiment [12] in a line: small-molecule microarray binders of probe aDKK1, primary screen, biochemical, biotinylated probe, 635/667 nm fluorescence (AID 1099).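 Also: score merges 667nm spot fluorescence with signal to noise across triplicate slides; reference of the scale not given here.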 As to conditions: higher = more signal.
Experiment [13] in a line: small-molecule microarray binders of probe aCHRDL2, primary screen, biochemical, biotinylated probe, 635/667 nm fluorescence (AID 1100). As to conditions: higher = more signal.
A short description of experiment [14]: splicing luciferase reporter signal modulators, primary screen, spliceosome inhibition project, cell-based, HEK293, splice +/- reporter (AID 1101).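 Also: HEK293 cells carrying a splicing-competent luciferase reporter gene; test concentration not given here.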 As to conditions: luminescence, 24 h, higher = more signal, called active from +8 up or from −8 down. A general note: Reporter assays use an easily measured gene product as a stand-in for the process of interest.
The target in experiment [15] is Fibroblast growth factor 10 (Homo sapiens) (UniProt O15520). The experiment can be described thus: FGF10 binders on small-molecule microarrays, primary screen, biochemical, small-molecule microarray, 635 nm fluorescence (AID 1102). As to conditions: FGF10 binding, fluorescence 635 nm, higher = more signal.
Sequence of Fibroblast growth factor 10 (Homo sapiens) (O15520 whole entry, looked up): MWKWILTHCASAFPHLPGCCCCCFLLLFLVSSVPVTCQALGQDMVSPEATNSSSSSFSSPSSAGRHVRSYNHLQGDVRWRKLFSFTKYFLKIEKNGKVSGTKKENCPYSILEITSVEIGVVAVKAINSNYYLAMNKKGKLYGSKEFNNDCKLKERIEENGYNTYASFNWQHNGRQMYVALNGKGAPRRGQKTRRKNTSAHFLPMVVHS
Experiment [16] deals with glycogen synthase kinase-3 (GSK3A per assay name; protocol says GSK3B). Nature of the experiment: GSK3 binders on small-molecule microarrays, primary screen, biochemical, small-molecule microarray, 635 nm fluorescence, GSK3A (AID 1103). Also: the record names both GSK3A and GSK3B. As to conditions: small-molecule microarray binding, fluorescence 635 nm; higher = more signal.
Experiment [17] addresses Epidermal growth factor receptor (Homo sapiens) (UniProt P00533). The experiment can be described thus: EGFR binders on small-molecule microarrays, primary screen, biochemical, small-molecule microarray, 635 nm fluorescence (AID 1104).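 Also: score merges 667 nm emission intensity with spot signal to noise over triplicate slides.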 To be noted: EGFR binding, higher = more signal.
The target of experiment [18] is Follistatin-related protein 3 (Homo sapiens) (UniProt O95633). Nature of the experiment: FSTL3 binders on small-molecule microarrays, primary screen, biochemical, small-molecule microarray, 635 nm fluorescence (AID 1105).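 Also: score merges emission near 667 nm and signal to noise per printed spot across three slides.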 To be noted: FSTL3 binding, higher = more signal.
Sequence of Follistatin-related protein 3 (Homo sapiens) (O95633 whole entry, looked up): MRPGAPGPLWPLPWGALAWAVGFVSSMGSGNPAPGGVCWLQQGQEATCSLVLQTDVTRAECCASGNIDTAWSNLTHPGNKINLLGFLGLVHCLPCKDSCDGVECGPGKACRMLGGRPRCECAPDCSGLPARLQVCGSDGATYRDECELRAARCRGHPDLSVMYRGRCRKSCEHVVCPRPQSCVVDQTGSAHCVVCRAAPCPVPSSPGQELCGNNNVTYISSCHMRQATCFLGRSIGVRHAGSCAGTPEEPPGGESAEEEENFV
In experiment [19] the target is Dickkopf-related protein 1 (Homo sapiens) (UniProt O94907). Nature of the experiment: DKK1 binders on small-molecule microarrays, primary screen, biochemical, small-molecule microarray, 635 nm fluorescence scan (AID 1106).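 Also: score merges emission near 667 nm with signal to noise over three replicate slides.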 As to conditions: DKK1 binding, higher = more signal.
Sequence of Dickkopf-related protein 1 (Homo sapiens) (O94907 whole entry, looked up): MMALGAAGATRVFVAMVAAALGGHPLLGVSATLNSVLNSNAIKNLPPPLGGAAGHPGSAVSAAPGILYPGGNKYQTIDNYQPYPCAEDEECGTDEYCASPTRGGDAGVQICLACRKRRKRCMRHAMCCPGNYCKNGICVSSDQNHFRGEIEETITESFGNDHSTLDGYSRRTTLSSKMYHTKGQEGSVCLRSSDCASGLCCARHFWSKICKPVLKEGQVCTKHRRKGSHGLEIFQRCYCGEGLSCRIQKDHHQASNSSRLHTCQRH
In experiment [20] the test system is Inhibin beta A chain (activin A). The experiment can be described thus: INHBA (activin A) binders on microarrays, primary screen, biochemical, small-molecule microarray, 635 nm fluorescence scan (AID 1107).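 Also: mouse activin A protein probed at 4.33 µg/mL on printed slides; score merges bound-protein fluorescence near 667 nm with spot signal-to-noise.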 To be noted: small-molecule microarray binding, higher = more signal.

Calls of active or inactive are those of the source.

Sequence of Epidermal growth factor receptor (Homo sapiens) (P00533 whole entry, looked up): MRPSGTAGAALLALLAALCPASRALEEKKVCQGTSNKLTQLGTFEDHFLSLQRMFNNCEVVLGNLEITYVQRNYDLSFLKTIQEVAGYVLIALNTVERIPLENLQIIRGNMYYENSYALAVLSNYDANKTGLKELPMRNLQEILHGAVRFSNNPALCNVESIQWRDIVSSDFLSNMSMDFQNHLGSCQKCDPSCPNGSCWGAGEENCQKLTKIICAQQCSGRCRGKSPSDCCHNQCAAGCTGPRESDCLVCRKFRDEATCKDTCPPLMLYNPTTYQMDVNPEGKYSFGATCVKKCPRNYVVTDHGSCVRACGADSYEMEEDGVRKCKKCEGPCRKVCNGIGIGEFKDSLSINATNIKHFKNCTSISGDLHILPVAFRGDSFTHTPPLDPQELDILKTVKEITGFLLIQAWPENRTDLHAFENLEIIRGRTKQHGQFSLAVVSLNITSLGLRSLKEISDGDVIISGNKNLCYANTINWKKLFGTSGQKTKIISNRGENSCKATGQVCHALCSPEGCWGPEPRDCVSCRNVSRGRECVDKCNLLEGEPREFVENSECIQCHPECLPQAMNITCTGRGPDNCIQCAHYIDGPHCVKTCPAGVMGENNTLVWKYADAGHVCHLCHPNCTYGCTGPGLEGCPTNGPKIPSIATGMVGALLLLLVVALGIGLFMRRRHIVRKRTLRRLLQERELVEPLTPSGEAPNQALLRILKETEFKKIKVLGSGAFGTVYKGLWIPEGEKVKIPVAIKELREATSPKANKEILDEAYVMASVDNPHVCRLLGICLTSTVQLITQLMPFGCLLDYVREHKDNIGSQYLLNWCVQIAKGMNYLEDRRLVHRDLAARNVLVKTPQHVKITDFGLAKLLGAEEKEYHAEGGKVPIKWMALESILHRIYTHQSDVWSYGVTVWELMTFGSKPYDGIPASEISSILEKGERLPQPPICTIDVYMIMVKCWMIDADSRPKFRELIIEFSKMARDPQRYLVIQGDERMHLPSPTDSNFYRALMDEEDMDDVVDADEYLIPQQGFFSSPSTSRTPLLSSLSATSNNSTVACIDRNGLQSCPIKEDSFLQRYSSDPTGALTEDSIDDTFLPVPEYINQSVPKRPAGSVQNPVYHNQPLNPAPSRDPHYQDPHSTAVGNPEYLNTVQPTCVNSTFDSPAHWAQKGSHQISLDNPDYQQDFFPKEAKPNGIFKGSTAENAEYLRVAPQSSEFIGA
Sequence of Neurogenic locus notch homolog protein 3 (Homo sapiens) (Q9UM47 whole entry, looked up): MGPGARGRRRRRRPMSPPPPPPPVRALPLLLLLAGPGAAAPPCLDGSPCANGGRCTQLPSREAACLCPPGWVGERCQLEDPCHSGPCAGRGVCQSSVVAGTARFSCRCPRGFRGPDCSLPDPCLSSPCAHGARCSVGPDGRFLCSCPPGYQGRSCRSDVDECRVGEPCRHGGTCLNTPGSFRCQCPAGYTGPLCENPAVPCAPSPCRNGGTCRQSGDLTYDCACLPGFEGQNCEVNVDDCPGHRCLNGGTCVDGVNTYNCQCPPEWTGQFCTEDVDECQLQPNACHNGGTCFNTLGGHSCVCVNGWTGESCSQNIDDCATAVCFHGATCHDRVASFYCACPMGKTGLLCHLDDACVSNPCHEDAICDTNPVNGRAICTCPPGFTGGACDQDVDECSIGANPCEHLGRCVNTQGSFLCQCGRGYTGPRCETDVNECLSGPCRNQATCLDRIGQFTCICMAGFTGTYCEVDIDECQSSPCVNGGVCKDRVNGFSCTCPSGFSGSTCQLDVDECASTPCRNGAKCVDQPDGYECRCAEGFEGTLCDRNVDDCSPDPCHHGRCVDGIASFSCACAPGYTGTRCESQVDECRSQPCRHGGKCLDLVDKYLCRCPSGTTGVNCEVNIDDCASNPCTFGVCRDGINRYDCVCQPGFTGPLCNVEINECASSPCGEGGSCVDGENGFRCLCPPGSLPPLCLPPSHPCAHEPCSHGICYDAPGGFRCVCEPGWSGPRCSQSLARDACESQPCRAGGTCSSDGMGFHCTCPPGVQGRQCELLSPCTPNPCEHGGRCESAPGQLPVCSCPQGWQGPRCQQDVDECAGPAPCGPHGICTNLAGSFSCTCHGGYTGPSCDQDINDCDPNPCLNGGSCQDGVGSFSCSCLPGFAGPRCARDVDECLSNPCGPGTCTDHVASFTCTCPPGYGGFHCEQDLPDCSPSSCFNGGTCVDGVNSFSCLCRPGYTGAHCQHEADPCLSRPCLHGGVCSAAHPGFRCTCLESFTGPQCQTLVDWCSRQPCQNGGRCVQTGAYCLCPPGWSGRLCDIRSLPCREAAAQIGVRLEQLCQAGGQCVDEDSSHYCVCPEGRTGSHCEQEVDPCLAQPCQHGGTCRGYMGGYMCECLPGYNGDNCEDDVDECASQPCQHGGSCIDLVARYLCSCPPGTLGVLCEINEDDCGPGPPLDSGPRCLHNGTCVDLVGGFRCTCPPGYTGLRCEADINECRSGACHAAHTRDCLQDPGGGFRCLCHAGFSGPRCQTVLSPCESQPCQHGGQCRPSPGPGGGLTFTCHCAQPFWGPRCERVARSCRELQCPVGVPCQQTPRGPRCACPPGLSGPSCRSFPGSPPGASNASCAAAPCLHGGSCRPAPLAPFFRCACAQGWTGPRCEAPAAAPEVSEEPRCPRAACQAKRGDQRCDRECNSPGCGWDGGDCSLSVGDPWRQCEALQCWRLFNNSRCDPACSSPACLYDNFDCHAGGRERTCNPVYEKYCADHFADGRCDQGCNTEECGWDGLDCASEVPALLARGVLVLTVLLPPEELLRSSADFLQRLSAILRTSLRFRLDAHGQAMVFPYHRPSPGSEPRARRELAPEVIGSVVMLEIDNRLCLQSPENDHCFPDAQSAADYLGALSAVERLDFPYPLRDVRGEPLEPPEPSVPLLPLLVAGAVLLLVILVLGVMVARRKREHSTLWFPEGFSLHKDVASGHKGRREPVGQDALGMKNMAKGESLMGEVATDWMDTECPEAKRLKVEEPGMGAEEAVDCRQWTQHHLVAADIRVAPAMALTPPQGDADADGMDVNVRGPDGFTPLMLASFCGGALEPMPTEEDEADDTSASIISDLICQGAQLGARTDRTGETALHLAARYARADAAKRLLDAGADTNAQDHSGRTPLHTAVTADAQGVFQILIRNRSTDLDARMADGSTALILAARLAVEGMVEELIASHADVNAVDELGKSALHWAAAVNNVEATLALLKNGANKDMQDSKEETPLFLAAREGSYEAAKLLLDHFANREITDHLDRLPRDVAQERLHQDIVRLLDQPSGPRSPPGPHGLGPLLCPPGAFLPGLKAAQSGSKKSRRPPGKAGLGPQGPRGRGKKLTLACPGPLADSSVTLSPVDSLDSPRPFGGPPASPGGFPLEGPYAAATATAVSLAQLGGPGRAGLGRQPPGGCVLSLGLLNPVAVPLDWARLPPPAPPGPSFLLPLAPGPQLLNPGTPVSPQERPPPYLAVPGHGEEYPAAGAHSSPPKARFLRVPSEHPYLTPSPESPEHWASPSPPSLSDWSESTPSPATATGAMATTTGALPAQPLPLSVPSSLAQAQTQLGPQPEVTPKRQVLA

`CC(c1ccccc1)C(O)C1C=CC2C(=O)N(c3ccccc3)C(=O)C2N1Nc1ccc([N+](=O)[O-])cc1` (stereo not given): the composite z-score is 1.07 in experiment [1]; 3.55 in experiment [5]; 0.0249 in [7]; 0.361 in [8]; 1.09 in experiment [9]; -0.027 in [10]. Besides, the composite z-score was 1.38 in experiment [11]; 0.831 in experiment [12]; 0.862 in experiment [13]; 0.781 in [15]; 1.3 in experiment [16]; 0.424 in [17]. Also, the figures for the composite z-score in [18], in experiment [19] and in [20] were 1.23, -0.405 and 0.854, respectively. For the same molecule, the z-score in experiment [2] was 0.197 (inactive); in [3], 1.58 (inactive); in experiment [4], 1.78 (inactive); in experiment [6], 0.1 (inactive); in experiment [14], -0.43 (inactive).

As for `C=CCNC(=O)[C@@H]1[C@H]2C(=O)O[C@H](c3ccccc3)[C@H](c3ccccc3)N2[C@H](c2ccc(O)cc2)[C@@]12C(=O)N(C(=O)OCCOC)c1ccc(C#CC3(O)CCCCCC3)cc12`, the composite z-score in [1] was -0.14; in [5], -1.28; in experiment [7] it was 0.143; in experiment [8], -0.669; in [9], -0.904; in [10], -0.305. Besides, the composite z-score is 0.482 in experiment [11]; -0.227 in experiment [12]; 0.854 in [13]; -1.72 in [15]; -1.44 in experiment [16]; -1.5 in experiment [17]. Also, the figures for the composite z-score in experiment [18], in experiment [19] and in experiment [20] were -1.45, -1.82 and -1.46, respectively. Also, the z-score is -0.857 (inactive) in [2]; 0.183 (inactive) in [3]; -0.26 (inactive) in experiment [4]; 1.23 (inactive) in [6]; -0.565 (inactive) in [14].

`COCCCNC(=O)[C@@]1(Sc2ccc(C)cc2)CC(=O)N(C2CCCCC2)[C@@H]1c1ccc(CO)cc1`: the composite z-score in experiment [1] was 1.08; in experiment [5] it was 2.96; in [7], 0.0977; in [8], -0.804; in experiment [9] it was 0.0236; in experiment [10], -0.221. In addition, the composite z-score in [11] was 0.0677; in [12], 0.196; in [13], 0.899; in experiment [15], 0.229; in experiment [16], -0.823; in [17] it was -0.687. The results for the composite z-score in [18], in [19] and in experiment [20] were -1.1, -1.65 and 0.446, respectively. Further, the z-score in experiment [2] is -0.858 (inactive); in experiment [3] it was 0.478 (inactive); in experiment [4] it was -0.874 (inactive); in [6], 0.195 (inactive); in [14] it was -0.397 (inactive).

Consider `C=CC[C@@]1(C(=O)N2CCOCC2)N=C(c2ccc(OCCCO)cc2)O[C@@H]1c1ccccc1CN=[N+]=[N-]`, for which the composite z-score in [1] was 1.56; in experiment [5] it was 3.28; in experiment [7], 0.691; in experiment [8] it was 0.355; in experiment [9], 1.09; in experiment [10], 0.776. For the same molecule, the composite z-score in experiment [11] was 0.706; in [12], 0.906; in [13], 1.18; in experiment [15], 1.48; in experiment [16] it was 1.32; in experiment [17], 0.749. The composite z-score came to 1.05 in experiment [18], 0.472 in experiment [19] and 1.34 in experiment [20]. The z-score was 0.0366 (inactive) in experiment [2]; 0.472 (inactive) in experiment [3]; -0.74 (inactive) in experiment [4]; 0.0893 (inactive) in experiment [6]; 1.02 (inactive) in [14].

For the molecule `COCCOC(=O)N1C(=O)[C@@]2(c3cc(C#CC4=CCCCC4)ccc31)[C@H](c1ccccc1OCCO)N1[C@H](c3ccccc3)[C@H](c3ccccc3)OC(=O)[C@H]1[C@@H]2C(=O)N1CCCCCCC1`, the composite z-score in experiment [1] was 1.57; in experiment [5], 2.9; in [7], -0.573; in [8], 0.766; in experiment [9], 1.05; in experiment [10] it was 0.0961. For the same molecule, the composite z-score was 1.17 in experiment [11]; 1.18 in [12]; -0.624 in experiment [13]; 1.04 in experiment [15]; 1.26 in experiment [16]; 0.173 in experiment [17]. In addition, the figures for the composite z-score in experiment [18], in [19] and in [20] were 0.974, 0.818 and 0.451, respectively. The z-score in experiment [2] was 1.31 (inactive); in experiment [3] it was 1.59 (inactive); in experiment [4] it was 3.07 (inactive); in experiment [6], 0.0735 (inactive); in [14], -0.262 (inactive).
